Reference: PubChem BioAssay (NCATS)
Inconclusive results are not listed. A call without a number means that no potency is given here. Active and inactive are the calls of the source. Calls follow the shape of the dose curve; as a rule, active = well fitted inhibition curve with a large enough effect; inconclusive = small, poorly fitted or top-dose-only effect; inactive = flat fitted curve, though single readings scatter.

system: MKL-1; assay: qHTS assay to identify novel small-molecules to repurpose for Merkel cell carcinoma treatment (AID 1296009); settings: MCC and control cell lines, CellTiter-Glo viability, 72 h; series mostly up to 46 µM; also: nearly all actives have a fitted effect of over 60% in size
Method in brief: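 Dose-response viability screen; 72 hr exposure at 37 degree celsius; CellTiter-Glo added, 10 min room temperature, luminescence read; RLUs scaled between no-cell and DMSO wells.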
Potency is read from the fitted curve at half-maximal effect.

| SMILES | Potency |
| --- | --- |
| CC(=O)Oc1ccc(C(=C2CCCCC2)c2ccc(OC(C)=O)cc2)cc1 | inactive |
| Cc1ccnc(NS(=O)(=O)c2ccc(N)cc2)n1 | inactive |
| CO/N=C1\CN(c2nc3c(cc2F)c(=O)c(C(=O)O)cn3C2CC2)CC1CN (stereo not drawn) | inactive |
| NCCC(O)(P(=O)(O)O)P(=O)(O)O | inactive |
| CC1=C(C(=O)OC(C)C)C(c2cccc([N+](=O)[O-])c2)C(C(=O)OC2CN(C(c3ccccc3)c3ccccc3)C2)=C(N)N1 (stereo not drawn) | 21.1 µM (active) |
| CC[C@@H](CO)NCCN[C@@H](CC)CO | inactive |
| CCCC(=O)Nc1ccc(OCC(O)CNC(C)C)c(C(C)=O)c1 (stereo not drawn) | inactive |
| CC1=C(C(=O)O)N2C(=O)[C@@H](NC(=O)[C@H](N)c3ccc(O)cc3)[C@H]2SC1 | inactive |
| NCCc1ccn[nH]1 | inactive |
| COc1ccc(OC)c(C(O)CNC(=O)CN)c1 (stereo not drawn) | inactive |
| CC(=O)CC(c1ccc([N+](=O)[O-])cc1)c1c(O)c2ccccc2oc1=O (stereo not drawn) | inactive |
| CCN1CCC[C@H]1CNC(=O)c1c(OC)ccc(Br)c1OC | inactive |
| Nc1ccc(C(=O)Nc2ccccc2N)cc1 | 18.8 µM (active) |
| CC(=O)OCC(=O)NCCCOc1cccc(CN2CCCCC2)c1 | inactive |
| Nc1nc2ncc(CNc3ccc(C(=O)N[C@@H](CCC(=O)O)C(=O)O)cc3)nc2c(=O)[nH]1 | inactive |
| Nc1ccc(C(=O)O)cc1 | inactive |
| CCCCC1=NC2(CCCC2)C(=O)N1Cc1ccc(-c2ccccc2-c2nn[nH]n2)cc1 | inactive |
| N[C@@H](CCC(=O)N[C@@H](CS)C(=O)NCC(=O)O)C(=O)O | inactive |
